Measurements reported in PubChem BioAssay (NCI).
About 79,000 compounds went through this panel and 15% of them were active in at least one assay; those are over-represented in the sample as a whole. Active and inactive are the calls of the source. No stated cut-off is given here; in the data, active means growth inhibition above about 70%; inactive means the rest.

experiment: NCI Yeast Anticancer Drug Screen. Data for the mec2-1 strain (AID 157); settings: S. cerevisiae mec2-1 strain, at 5.0 µM (retest, dose inferred, filed as 0.5), active compounds read high
Summary of the method: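 Vehicle-treated cultures served as reference for growth inhibition of compound-exposed mec2-1 yeast.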

Row | Structure (SMILES) | growth inhibition
1 | Oc1cc(Br)cc2cccnc12 | 98% (active)
2 | COC(=O)Cc1cn[nH]c1C(=O)OC | -51% (inactive)
3 | O=C1CCCCCCC2=C1C(Sc1ccccc1)CC2 (configuration not stated) | -6% (inactive)
4 | CC/C(=C1\C=CC(=O)S1)C(CC)c1ccc(OC(C)=O)cc1 (configuration not stated) | -11% (inactive)
5 | COc1ccc(C2=C(Cl)C(=O)N(c3ccc(C)cc3)C(=O)C2(Cl)Cl)cc1 | -2% (inactive)
6 | CN(C)C1C[C@@H](O[Si](C)(C)C(C)(C)C)C=C1S(=O)(=O)c1ccccc1 (some centres not stated) | -4% (inactive)
7 | NC(=O)C(=O)N/N=C/c1ccc([N+](=O)[O-])o1 | 6% (inactive)
8 | O=C(O)C1CCC(CC2CC3CCC2C3)CC1 (configuration not stated) | -54% (inactive)
9 | CCCCCCCCCCCCOCC[N+](CCO)(CCO)Cc1ccccc1 | 100% (active)
10 | Cc1cc(C)cc([C@H](C)N=Cc2cc(Br)ccc2O)c1 | -14% (inactive)
11 | C=CC1(c2ccc(OC)cc2)OCCCO1 | -13% (inactive)
12 | CC(C)CCOC(=O)c1ccc(O)cc1.[Zn+2] | -1% (inactive)
13 | C/C=C/C=C\C1OC(O)([C@H](CC)C(=O)NC/C=C/C=C(\C)[C@H](OC)C(C)C2OC(\C=C/C=C/C=C(\C)C(=O)c3c(O)ccn(C)c3=O)[C@H](O)[C@@H]2O)C(O)C(O)C1(C)C (some centres not stated) | -26% (inactive)
14 | O=c1cccccc1[O-].O=c1cccccc1[O-].O=c1cccccc1[O-].[Dy+3] | 18% (inactive)
15 | CCCC(=O)Oc1ccc(-c2ccc(Br)cc2)cc1 | 11% (inactive)
16 | Oc1c(Cl)c(Cl)c(O)c2c1CCCC2 | 67% (inactive)
17 | Clc1nc(Cl)nc(N2CCCc3ccccc32)n1 | -10% (inactive)
